Data on 40 molecules can be found in PubChem BioAssay (Tox21).

Values joined by “and” are separate entries in the source; they are usually repeats but may differ in a detail not shown here. Equal values may be shown once. A number with no mark means an inactive call. Where a call stands in place of a potency, no number is given. Active and inactive are the calls of the source. The call rests on the fitted dose curve; in most records, active means well fitted curve in the direction sought with a large enough effect in the repeat runs; inconclusive means weak or mixed curves; inactive means flat fitted curve, though single readings scatter.
Potency means the concentration at half of the fitted maximal effect.

This test can be described thus: qHTS assay to test for compound auto fluorescence at 590 nm (red) in HepG2 cells (AID 720674). As to conditions: HepG2 autofluorescence, red 540/590 nm, 1 h; series mostly up to 91.3 µM. An excerpt: U.S. Tox21 Program National Center for Advancing Translational Sciences [NCATS] NIH Chemical Genomics Center [NCGC] U.S. Environmental Protection Agency [EPA] National Institutes of Environmental Health Sciences [NIEHS] National Toxicology Program [NTP] U.S. Food and Drug Administration [FDA] Tox21 Assay Overview: Compound auto fluorescence often interferes with screening of the compound library against various biological targets and signaling pathways. Some of these compounds may have fluorophoric properties. Such properties may interfere with the assay outputs resulting in false positives and/or negatives. To decrease such complications and ensure the compound activities are relevant in terms of biological response, the Tox21 10K compound library was screened for auto fluorescence. From the fluorophores used as reporter signals in our screening assays, the auto fluorescence equivalencies of compounds against three fluorophores have been evaluated: Triamterene, Fluorescein and Rose Bengal sodium for blue, green and red fluorescence, respectively. The fluorescence intensities were measured using Excitation/Emission wavelengths at 405/460nm, 485/535nm and 540/590nm for blue, green and red labels, respectively. This assay includes the red fluorescence data.
Tox21 Assay Protocol Summary: 2,000 HepG2 cells in 5 uL of culture medium (MEM containing 10% FBS) per well were dispensed into black wall/clear bottom 1536-well plates using a Multidrop Combi Dispenser (ThermoFisher Scientific, Waltham, MA). The assay plates were incubated overnight at 37 C to allow cell attachment to the well bottom, followed by the transfer of 23 nL compound or DMSO vehicle by a pintool work station (Kalypsys , San Diego, CA). After the assay plates were incubated for 1 hr at 37 C and 5% CO2, fluorescence intensities in the assay plates were measured by an Envision (PerkinElmer, Shelton, CT) plate reader using three labels for measuring blue, green and red fluorescence at […] 460, 535 and 590 nm respectively.
In general terms: qHTS replaces the single test concentration by a dilution series.
`O=C1NCCN1CCN1CCC(c2cn(-c3ccc(F)cc3)c3ccc(Cl)cc23)CC1`: the Potency entry was “inactive”. The same measure, in the same setting: under `C[Si](C)(C)Cl` stands “inactive”; under `CC(O)C#CC(C)O` (stereo not given), “inactive”; under `O=C(Oc1ccccc1)c1cccc(C(=O)Oc2ccccc2)c1`, “inactive”. In the case of `CCCOc1sc(C(=O)N2CCC(c3cc(CN)ccc3F)CC2)c(C)c1Br`, the Potency result was “inactive”. Same read-out and setting: under `O=S(=O)(O)CCCN1CCOCC1` stands “inactive”.

With `CNC(=S)NN`, the Potency result is “inactive”. Still for that read-out and setting: under `CCc1cccc(C)c1` stands “inactive”. On the same count and under the same terms, for `CCCCCCCCCCOCC(O)CN` (stereo not given) the value was “inactive”; for `CCCCCCCCCC(=O)N(C)C`, “inactive”; for `O=C(c1ccccc1)c1cc(Cl)ccc1O`, “inactive”. In the case of `CC(=O)Oc1ccc(C2(c3ccc(OC(C)=O)cc3)Oc3ccccc3NC2=O)cc1`, the Potency result is “inactive”. In the case of `CNCC[C@H](Oc1cccc2ccccc12)c1cccs1`, the Potency entry is “inactive”. For `CCCCCCCC/C=C/CCCOC(C)=O`, the Potency result was “inactive”.

Regarding `CCC(=O)OCCc1ccccc1`, the Potency result is “inactive”. Regarding `O=C1OC(OC(=O)c2cccnc2Nc2cccc(C(F)(F)F)c2)c2ccccc21` (stereo not given), the Potency entry is “inactive”. Same read-out and setting: under `Nc1ncnc2c1ncn2[C@@H]1O[C@H](COP(=O)(O)O)[C@@H](O)[C@H]1O` stands “inactive”; under `COC(=O)CC#N`, “inactive”. Consider `O=Nc1ccc(NO)cc1`, for which the Potency result is “inactive”. Still for that read-out and setting: under `CN(C)c1ccc(N=Nc2ccccc2C(=O)O)cc1` stands “inactive”; under `CCCCCCCCCCCCN(CCO)CCO`, “inactive”. Regarding `Cn1cnc2ncnc(N)c21`, the Potency entry is “inactive”.

For the molecule `CCN(CC)c1ccc(N)cc1`, the Potency entry is “inactive”. Regarding `CCCCCCCCCCCCOC(=O)c1cc(O)c(O)c(O)c1`, the Potency result is “inactive”. As to `CCCCCCCC/C=C\CCCCCCCC(=O)OCCOC(=O)CCCCCCC/C=C\CCCCCCCC`, the Potency entry was “inactive”. The same measure, in the same setting: under `CCN=c1cc2oc3cc(NCC)c(C)cc3c(-c3ccccc3C(=O)OCC)c-2cc1C` stands 3.55 µM (active) and 3.98 µM (active); under `NC(=O)c1ccccc1N`, “inactive”; under `CC(NCCC(c1ccccc1)c1ccccc1)c1ccccc1` (stereo not given), “inactive”.

Turning to `COc1cc(C(C)C)c2c(c1)S(=O)(=O)N(COc1cc(=O)n3cccc(OCCN4CCCCC4)c3n1)C2=O`, the fluorescence, relative to Rose Bengal is 0.436% [at 18.6 µM].

As to `Cc1cn[nH]c1`, the Potency entry was “inactive”. With `O=C1C=CC(=O)N1c1ccccc1`, the Potency result is “inactive”. On the same count and under the same terms, under `C=CC(=O)OCCC#N` stands “inactive”. The same measure, in the same setting: for `COc1cccc(CCc2ccccc2OCC(CN(C)C)OC(=O)CCC(=O)O)c1` (stereo not given) the value was “inactive”; for `Cc1nc(Nc2ncc(C(=O)Nc3c(C)cccc3Cl)s2)cc(N2CCN(CCO)CC2)n1`, “inactive”; for `Cc1occc1SSc1ccoc1C`, “inactive”. On the same count and under the same terms, for `NC1(c2ccc(-c3nc4ccn5c(=O)[nH]nc5c4cc3-c3ccccc3)cc2)CCC1` the value was “inactive”. Take `O=C(O)c1cccc(Cl)n1`: the Potency entry is “inactive”. Still for that read-out and setting: under `CCCCCCCOC(=O)c1ccc(O)cc1` stands “inactive”. With `CCCCOc1ccc(C(=O)CCN2CCCCC2)cc1`, the fluorescence, relative to Rose Bengal is 0.0479% [at 18.6 µM]. Take `O=C1NC2CCCCN2C12CCN(CCCN1c3ccccc3CCc3ccc(Cl)cc31)CC2` (stereo not given): the Potency result is “inactive”.
